Source: PubChem BioAssay (Tox21)
Inconclusive results are not listed. A call without a number means that no potency is given here. The source made the active and inactive calls. Calls come from the whole dose curve; as a rule, active = well fitted cell-killing curve with a large enough effect in the repeat runs (not every such curve was filed as active); inconclusive = weak or mixed curves, or effect the other way; inactive = no such curve, though single readings can be large or run the other way.

Experiment: qHTS assay to identify small molecule antagonists of the estrogen related receptor signaling pathway with the pleiotropic PPARgamma coactivator (PGC) from Tox21 10K library - cell viability counter screen (AID 1224840); note: nearly all actives have a fitted effect of over 40% in size
Settings: PGC/ERR reporter cells viability, CellTiter-Fluor, 17.5 h; series mostly up to 92.4 µM
Excerpt: National Center for Advancing Translational Sciences [NCATS]
NIH Chemical Genomics Center [NCGC]
U.S. Environmental Protection Agency [EPA]
National Institutes of Environmental Health Sciences [NIEHS]
National Toxicology Program [NTP]
U.S. Food and Drug Administration [FDA]
Estrogen related receptors (ERRs), the first orphan nuclear receptors discovered, play an important role in the control of cellular energy metabolism. ERRs are required for high-energy production in response to the environmental challenges. The pleiotropic PPARgamma coactivator (PGC) is a major partner of ERR and a key regulator in energy homeostasis. Together they have been implicated in the etiology of metabolic disorders such as Type 2 diabetes and metabolic syndrome. ERR-alpha was also identified as an adverse marker for breast cancer progression; ERR-alpha-positive tumors have a poor prognosis. To screen and to identify environmental compounds that perturb the ERR and PGC/ERR signaling pathways could provide valuable information for potential therapeutic or preventive measures in the treatment of metabolic disease. To differentiate true PGC/ERR antagonists or agonist from cytotoxic substances, the assay is multiplexed with cell viability assay.
Tox21 Assay Protocol Summary:
The PGC/ERR cells were dispensed at 2,000 cells/5 ul/well in 1536-well white plates using a Multidrop dispenser. After the assay plates were incubated at a 37 C/5% CO2 incubator for 6 hours, 23 nL of compounds dissolved in DMSO, positive and negative controls or DMSO only was transferred to the assay plate by a pin tool. The plates were incubated at 37 C for 17.5 hours. 1 ul/well of CellTiter-Fluor reagent was added into the assay plates using a Flying Reagent Dispenser. After 30-minute incubation at 37 C/5% CO2, the fluorescence intensity in the plates was measured using a ViewLux plate reader.
Potency is the fitted concentration of half-maximal effect.

Compound	Potency	viability change, negative = cytotoxic
CCOC(=O)[C@@](C)(N)Cc1ccc(O)c(O)c1	inactive	
Nc1ncnc2c1ncn2[C@@H]1O[C@H](COP(=O)(O)O)[C@@H](O)[C@H]1O	inactive	
O=C1OC(=O)c2ccc3c4c(ccc1c24)C(=O)OC3=O	inactive	
Clc1nc2ccccc2s1	inactive	
CCCCNc1c(C(=O)OCC)c(C)nc2c1cnn2CC	inactive	
O=C1Nc2ccc(Cl)cc2[C@@](C#CC2CC2)(C(F)(F)F)O1	inactive	
C1CC(COCC2CO2)CCC1COCC1CO1 (stereo not given)	inactive	
CC(CN(C)C)CN1c2ccccc2CCc2ccccc21 (stereo not given)	inactive	
O=C[C@H](O)[C@H](O)[C@H](O)CO	inactive	
CC1CNCC(C)O1 (stereo not given)	inactive	
C=CC/C=C/C/C=C/C/C=C/C	inactive	
O=S(=O)(O)c1cc(S(=O)(=O)O)c2ccc3c(S(=O)(=O)O)cc(S(=O)(=O)O)c4ccc1c2c43		1.08% [at 19 µM] (inactive)
CN1[C@@H]2CC[C@H]1CC(OC(=O)C(CO)c1ccccc1)C2 (stereo not given in full)	inactive	
CCc1cccc(CC)c1N(COC)C(=O)CS(=O)(=O)O	inactive	
O=C(O)CC(=O)O	inactive	
Brc1ccccc1-c1ccccc1	inactive	
Oc1cc2ccccc2cc1O	inactive	
COc1cccc(OC)c1O	inactive	
CCCCCCCCCCCCCCCCCO		-0.916% [at 19 µM] (inactive)
C/C=C/CO	inactive	

Compound	Potency	viability change, negative = cytotoxic
CCCCCCCCCC(=O)N(C)C	inactive	
CN(Cc1cc(Br)cc(Br)c1N)C1CCCCC1	inactive	
CC(=O)c1ccccc1N	inactive	
Cc1cc(C)c(C=O)c(C)c1	inactive	
CCCN(CCc1cccs1)[C@H]1CCc2c(O)cccc2C1	inactive	
CCc1ccc(C)nc1	inactive	
C=CC(C)(CCC=C(C)C)OC(=O)/C=C/c1ccccc1 (stereo not given)	inactive	
C[C@@H]1CC[C@H]2C(C)(C)[C@H]3C[C@@]12CC[C@@]3(C)O	inactive	
CN1[C@@H]2CC[C@@H]1CC(OC(=O)C(CO)c1ccccc1)C2 (stereo not given in full)	inactive	
CCCCCCS	inactive	
CO[Si](CCC1CCC2OC2C1)(OC)OC (stereo not given)	inactive	
COc1cc(C(=O)NS(=O)(=O)c2ccccc2C)ccc1Cc1cn(C)c2ccc(NC(=O)OC3CCCC3)cc12	inactive	
COc1cccc(CCc2ccccc2OCC(CN(C)C)OC(=O)CCC(=O)O)c1 (stereo not given)	inactive	
C=CC(=C)CC/C=C(\C)CCC=C(C)C		-0.28% [at 19 µM] (inactive)
SCCCCCCCCS	inactive	
CC(C)c1ccc(O)c(C(C)C)c1	inactive	
CCCCCCCCCCCCCCNCCO	inactive	
CCCCCCCCCCCC(=O)N(CC)CC	inactive	
Cc1cccc(Br)c1	inactive	
c1cc(OCC2CO2)cc(OCC2CO2)c1 (stereo not given)	68 µM (active)	
